# Compounds with a hit are over-represented: about 3.4% of the library has one in this group of screens.
# hcDAF12 agonist – H. contortus DAF-12 activation, primary screen | HEK293 hcDAF-12 lit1-tk-luc reporter, luminescence; 0% DMSO, 100% Δ7-dafachronic acid | activation, % at 6.8 µM | 1.4% of 370,000 active;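 active means activation above the mean of all tested compounds plus 3 SD, cut at about 5.5% in these data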;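 further: 100% = response to 3 µM Δ7-dafachronic acid high control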
# APP 5'UTR act – APP 5'UTR luciferase reporter activation. SH-SY5Y APP 5'UTR luciferase reporter, luminescence; zero percent = DMSO vehicle wells. activation, % at 2 µM. 1% of 190,000 active. AID 1276;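 active means activation above a set limit, based on mean plus 3 SD of controls, cut at about 140% in these data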
# ssDAF-12 act – S. stercoralis DAF-12 activation, primary screen | HEK293 ssDAF-12/GRIP1 lit1-tk-luc reporter, luminescence; % of 3 µM dafachronic acid response | AID 652126 | activation, % at 6.8 µM | 1% of 370,000 active;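 active means activation above the mean over all tested compounds plus 3 SD, cut at about 0.9% in these data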;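 further: 0% = DMSO-only wells and 100% = 3 µM delta7-dafachronic acid wells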
# NF-kB expr up – NF-kB expression increase, human neuronal cells; fold change at 12.5 µM; NF-kB reporter expression; stronger effect = higher value; 1.6% of 190,000 active; AID 1239; in the data active means fold change above about 3.3
# hgDAF-12 ag – hgDAF-12 agonism, primary luciferase screen | activation, % at 6.8 µM | 1.8% of 370,000 active | HEK293 GAL4-hgDAF12 UAS-luciferase reporter, agonist luminescence; normalized to butyrate control | AID 687014;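 active means activation above a cutoff set at the mean of all screened compounds plus 3 SD, cut at about 10% in these data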;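 further: 0% = DMSO wells and 100% = sodium butyrate wells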
# LXR ag – counter-screen for hcDAF-12 agonists: agonists of human LXR-beta; shares compounds with hcDAF12 agonist; HEK293 Gal4-LXR tk-luc reporter, luminescence, 24 h; normalized: DMSO 0%, positive control 100%; activation, % at 6.8 µM; 3,400 tested, under 10 active;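 active means mean percent activation of the reporter above a cutoff set as the average over tested compounds plus their standard deviation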
# Target sequence (P55055 whole entry, looked up, the tested form may be a part): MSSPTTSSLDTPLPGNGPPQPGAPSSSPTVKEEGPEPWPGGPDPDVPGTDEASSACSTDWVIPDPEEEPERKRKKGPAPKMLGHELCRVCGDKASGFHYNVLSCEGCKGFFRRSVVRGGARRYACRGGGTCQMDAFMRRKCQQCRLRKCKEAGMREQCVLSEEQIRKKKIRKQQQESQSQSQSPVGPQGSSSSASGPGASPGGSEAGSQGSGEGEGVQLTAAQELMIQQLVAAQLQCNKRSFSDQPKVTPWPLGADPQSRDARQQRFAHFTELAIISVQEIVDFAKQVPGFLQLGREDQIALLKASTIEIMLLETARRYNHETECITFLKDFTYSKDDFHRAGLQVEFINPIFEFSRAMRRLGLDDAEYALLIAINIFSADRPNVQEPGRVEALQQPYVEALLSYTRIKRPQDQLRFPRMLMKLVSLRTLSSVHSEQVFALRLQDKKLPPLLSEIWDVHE
# hcDAF12 conf – confirmation of H. contortus DAF-12 agonists | shares compounds with hcDAF12 agonist | HEK293 hcDAF-12 lit1-tk-luc reporter, luminescence; % of Δ7-dafachronic acid response | activation, % at 6.8 µM | 61% of 3,400 active;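 active means mean activation across triplicate tests above the threshold derived from the earlier primary screen, cut at about 5.5% in these data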;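 further: 0% = DMSO only wells and 100% = 3 µM Δ7-dafachronic acid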
# The depositor's hits bear a star; / = no result given.
SMILES,hcDAF12 agonist,APP 5'UTR act,ssDAF-12 act,NF-kB expr up,hgDAF-12 ag,LXR ag,hcDAF12 conf
Nc1ccc2oc(-c3cccc(Br)c3)nc2c1,/,17,/,3,/,/,/
COC(=O)c1ccc(NC(=O)CCN2CCCCC2)cc1,0,31,-1,1.1,3,/,/
O=C1CCC2(CC1)NC(=O)N(c1ccccc1)N2,6.5*,16,1.1*,1.1,8,0,0
COc1ccc(C(CCOC(=O)Oc2ccccc2)c2cc(OC)c(OC)c(OC)c2)cc1 (centres undefined),-3,/,-2,/,0,/,/
O=C(/C=C/c1ccc(-c2ccccc2[N+](=O)[O-])o1)c1ccco1,7.9*,18,0,1.3,4,0,2
CCN(C(=S)Nc1cc(S(=O)(=O)N2CCOCC2)ccc1Cl)c1cccc2ccccc12,6.8*,11,1.2*,1.1,0,0,1
N#CC1(c2ccccc2)CCCN1C(=O)c1ccccc1Br (centres undefined),10*,-9,0,1.2,-1,0,2
COC(=O)[C@H]1C[C@@]2(C3C=CC=C3)c3ccccc3N[C@H]2N1,1,/,-1,/,5,/,/
CC(C)(C)c1ccc(S(=O)(=O)N2CCCC(C(=O)NCCN3CCC(Cc4ccccc4)CC3)C2)cc1 (centres undefined),-3,/,-1,/,-3,/,/
O=c1[nH]c(SCc2ccc(Cl)cc2)nc2ccccc12,-1,4,-2,1.4,0,/,/
O=C(/C=C1\C(=O)Nc2ccccc21)/C=C1\C(=O)Nc2ccccc21,11*,/,0,/,2,0,3
NC(=S)N/N=C/c1ccc(-c2ccc(Cl)c(Cl)c2)o1,7.1*,-10,1.4*,1.1,6,0,9.9*
C/C(=N\NC(=O)c1ccccc1)c1c(C)[nH]n(-c2ccccc2)c1=O,9.2*,/,0,/,7,0,-1
COc1ccc2oc(C(=O)CCC(=O)O)c(N)c2c1,2,/,-1,1.2,3,/,/
COC(=O)[C@]12C[C@H](CC(=O)NCc3ccc(OC)c(OC)c3)C(=O)N(Cc3ccc(Cl)cc3Cl)C1=C[C@H](C1CCCC1)O[C@@H]2C,-1,/,-1,/,1,/,/
Cc1ccc(-c2nc(NCCN3CCOCC3)c3ccccc3n2)cc1,6.8*,19,0,0.75,11*,0,6.4*
CN(C)S(=O)(=O)c1ccc(Cl)c(-c2nnc3n2CCCCC3)c1,7.8*,-1,0,0.92,0,0,3
CC(=O)c1ccc(N2Cc3ccccc3C2=NC(=O)c2cccs2)cc1,6.6*,86,0,3,12*,0,4
CN(C)c1ccc(-c2nnc(-c3ccccc3F)o2)cc1,10*,/,1,/,13*,2,6.5*
CCOC(=O)[C@@]12CN(C(=O)OC(C)(C)C)CC=C1N(Cc1ccc(OC)cc1)C(=O)[C@H]2CC(=O)N1CCCC1,0,/,-1,/,3,/,/
O=C(NCC1COCCO1)C1CCN(S(=O)(=O)c2cccs2)CC1 (centres undefined),-1,/,-1,/,2,/,/
Cc1ccc(NC(=O)c2cc(=O)[nH]c3ccccc23)cc1,1,/,-1,/,0,/,/
Cc1ccc2oc(C(=O)N(C)Cc3ccc(C)o3)c(C)c2c1,-3,/,-1,/,2,/,/
Cc1cc(C2=NNC(=NC3CC3)SC2)c(C)n1-c1ccccc1,-7,-76,-4,0.13,-19,/,/
Oc1csc(Cc2nc(-c3ccc(Br)cc3)cs2)n1,8.8*,50,0,1.9,12*,0,7.6*
SMILES,hcDAF12 agonist,APP 5'UTR act,ssDAF-12 act,NF-kB expr up,hgDAF-12 ag,LXR ag,hcDAF12 conf
Cc1csc(=N)n1-c1ccc(Cl)cc1,1,35,-1,2.1,10,/,/
Nc1c(C(=O)Nc2ccc(Cl)c(C(=O)O)c2)sc2nc3c(cc12)CCCC3,-1,/,-1,/,1,/,/
COc1ccccc1C(=O)NNC(=S)Nc1ccccc1,11*,18,0,1.4,7,0,9.0*
COc1ccccc1C(=O)Nc1ccc(Br)cc1C,7.0*,43,1,1.8,11*,0,9.6*
Cc1ccc(NC(=O)COC(=O)/C=C/c2cccc(Cl)c2)cc1S(=O)(=O)N1CCOCC1,8.7*,-16,0,0.89,0,0,0
O=c1cc(COc2ccccc2[N+](=O)[O-])nc2sccn12,5,/,0,/,1,/,/
CC1CCN(CCCCOc2ccc(C(=O)c3ccccc3)cc2)CC1,0,10,-1,0.91,2,/,/
Cc1c(C(=O)Nc2ccccn2)oc2c(Cl)cccc12,8.8*,/,2.0*,/,2,0,6.5*
CN(C)c1ccc(C2Nc3cccc4cccc(c34)N2)cc1,8.4*,/,1.6*,/,4,0,8.3*
COc1ccc(-n2nc3cc(N)c(Br)cc3n2)cc1,13*,/,1.2*,/,13*,1,12*
CC(=O)c1ccc(NC(=S)NCCc2ccc(S(N)(=O)=O)cc2)cc1,2,10,-2,1.3,4,/,/
CNc1ncc(C(=O)c2ccccc2)s1,0,26,-1,1.8,3,/,/
COc1ccc(C(=O)NCCSc2ccccc2)cc1,7.4*,128,0,5.7*,12*,1,6.5*
c1ccc(-c2nnc3sc(C4CCCCC4)nn23)cc1,-2,/,-2,/,-1,/,/
CC1=NN(c2ccc(C)cc2)C(=O)/C1=C\c1ccc(Br)s1,9.5*,-1,0,1.2,0,0,5
COC(=O)[C@]12C[C@H](CC(=O)NCc3cccc(C(F)(F)F)c3)C(=O)N(CCC3=CCCCC3)C1=C[C@H](C(C)C)O[C@@H]2C1CC1,-2,/,-1,/,1,/,/
Cc1ccc(NC(=O)N2CCc3ccccc3C2)cc1,7.4*,75,1,3.5*,8,1,6.7*
Cc1ccc(Nc2ncccc2C(=O)O)cc1C,3,7,-1,1.6,4,/,/
O=C(NCc1ccccc1)Nc1ccccc1C(=O)N1CCCC1,2,/,-1,/,-2,/,/
COc1ccc(-c2cc(=O)c3c(O)c(OC)c(O)cc3o2)cc1,6.7*,152*,1.3*,9*,10,1,5
Cn1cc(C(=O)Nc2ccc(Cl)cc2)c(C(F)(F)F)n1,-1,-4,-2,0.94,-5,/,/
O=C1c2ccccc2S(=O)(=O)c2cc(N3CCOCC3)ccc21,6.6*,/,0,/,8,1,4
CCN1CCCCC(NC(=O)c2ccccc2C)C1=O (centres undefined),1,/,-1,/,3,/,/
Cc1nn(C)c(C)c1C1Nc2ccccc2C(=O)N1O (centres undefined),0,18,0,1.2,3,/,/
CCOc1ccc(NC(=O)C(=S)NC2CCCCC2)cc1,2,57,-1,1.6,3,/,/
COc1ccc(-c2noc(C3CCCN(C(=O)Nc4cccc(C)c4)C3)n2)cc1 (centres undefined),-2,/,-1,/,5,/,/

# Screening results (PubChem BioAssay)
